Laboratory results taken from PubChem BioAssay AID1159580 (chemical genetic matrix, 2015).
About 2,000 (36%) of roughly 5,500 compounds were called active. Not shown: some 18% with an inconclusive outcome. Rule as the data show it: active = normalized growth mostly below about 0.91 (no sharp cut-off); inconclusive = no clear call, values can overlap the other calls; inactive = mostly above about 0.92. The list shows a part of the results.

Assay: chemical genetic growth profiling, strain panel (AID 1159580);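 also: tested at 20 µM; growth read once vehicle control cultures reached saturation at 30 °C; 1 = growth at the plate median or of vehicle wells; lower values mean less growth of the strain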
Conditions: growth OD

Measured: normalized growth

COC(=O)Oc1ccccc1C(=O)O
inactive: S. cerevisiae deletion strains, locus YAL013W, strain DEP1, stronger effect = lower value 1.02 | S. cerevisiae deletion strains, locus YBR021W, strain FUR4, stronger effect = lower value 0.976 | S. cerevisiae deletion strains, locus YBR229C, strain ROT2, stronger effect = lower value 1.01 | S. cerevisiae deletion strains, locus YCL029C, strain bik1, stronger effect = lower value 1.01 | S. cerevisiae deletion strains, locus YDL035C, strain GPR1, stronger effect = lower value 0.995 | S. cerevisiae deletion strains, locus YDL074C, strain BRE1, stronger effect = lower value 1.04 | S. cerevisiae deletion strains, locus YDL101C, strain DUN1, stronger effect = lower value 1.02 | S. cerevisiae deletion strains, locus YDL134C, strain PPH21, stronger effect = lower value 0.991 | S. cerevisiae deletion strains, locus YDL185W, strain tfp1, stronger effect = lower value 1.01 | S. cerevisiae deletion strains, locus YDL192W, strain arf1, stronger effect = lower value 1.02 | S. cerevisiae deletion strains, locus YDR101C, strain arx1, stronger effect = lower value 1.01 | S. cerevisiae deletion strains, locus YDR162C, strain NBP2, stronger effect = lower value 0.99 | S. cerevisiae deletion strains, locus YDR318W, strain mcm21, stronger effect = lower value 1.01 | S. cerevisiae deletion strains, locus YDR388W, stronger effect = lower value 1.01 | S. cerevisiae deletion strains, locus YDR502C, strain sam2, stronger effect = lower value 1.01 | S. cerevisiae deletion strains, locus YEL061C, strain CIN8, stronger effect = lower value 1.01 | S. cerevisiae deletion strains, locus YER110C, stronger effect = lower value 1.03 | S. cerevisiae deletion strains, locus YER155C, strain BEM2, stronger effect = lower value 1.01 | S. cerevisiae deletion strains, locus YER167W, strain BCK2, stronger effect = lower value 1.01 | S. cerevisiae deletion strains, locus YGL078C, strain dbp3, stronger effect = lower value 1.01 | S. cerevisiae deletion strains, locus YGL086W, strain mad1, stronger effect = lower value 1.01 | S. cerevisiae deletion strains, locus YGL248W, strain PDE1, stronger effect = lower value 1.01 | S. cerevisiae deletion strains, locus YGR135W, strain pre9, stronger effect = lower value 1.01 | S. cerevisiae deletion strains, locus YGR252W, strain gcn5, stronger effect = lower value 1.01 | S. cerevisiae deletion strains, locus YHR030C, strain SLT2, stronger effect = lower value 1.01 | S. cerevisiae deletion strains, locus YHR079C, strain IRE1 (second series), stronger effect = lower value 1.01 | S. cerevisiae deletion strains, locus YHR094C, strain hxt1, stronger effect = lower value 1.02 | S. cerevisiae deletion strains, locus YHR129C, strain ARP1, stronger effect = lower value 1.01 | S. cerevisiae deletion strains, locus YHR200W, strain rpn10, stronger effect = lower value 1.02 | S. cerevisiae deletion strains, locus YIL066C, strain RNR3, stronger effect = lower value 0.987 | S. cerevisiae deletion strains, locus YIL073C, strain SPO22, stronger effect = lower value 1.03 | S. cerevisiae deletion strains, locus YIL125W, strain kgd1, stronger effect = lower value 1.02 | S. cerevisiae deletion strains, locus YIR030C, strain dcg1, stronger effect = lower value 1.01 | S. cerevisiae deletion strains, locus YJL095W, strain BCK1, stronger effect = lower value 1.05 | S. cerevisiae deletion strains, locus YJL134W, strain LCB3, stronger effect = lower value 1.01 | S. cerevisiae deletion strains, locus YJL168C, strain set2, stronger effect = lower value 1.03 | S. cerevisiae deletion strains, locus YJL187C, strain SWE1 (second series), stronger effect = lower value 1.02 | S. cerevisiae deletion strains, locus YJR043C, strain POL32, stronger effect = lower value 0.983 | S. cerevisiae deletion strains, locus YKL009W, strain mrt4, stronger effect = lower value 1.01 | S. cerevisiae deletion strains, locus YKL068W, stronger effect = lower value 1 | S. cerevisiae deletion strains, locus YKL085W, strain MDH1 (second series), stronger effect = lower value 1.01 | S. cerevisiae deletion strains, locus YKL085W, strain MDH1, stronger effect = lower value 1.01 | S. cerevisiae deletion strains, locus YKL190W, strain CNB1, stronger effect = lower value 1.02 | S. cerevisiae deletion strains, locus YKR001C, strain vps1, stronger effect = lower value 1.01 | S. cerevisiae deletion strains, locus YLR039C, strain RIC1, stronger effect = lower value 1.02 | S. cerevisiae deletion strains, locus YLR058C, strain SHM2, stronger effect = lower value 1.01 | S. cerevisiae deletion strains, locus YLR102C, strain apc9, stronger effect = lower value 1.02 | S. cerevisiae deletion strains, locus YLR262C, strain YPT6, stronger effect = lower value 1.04 | S. cerevisiae deletion strains, locus YLR268W, strain sec22, stronger effect = lower value 1.02 | S. cerevisiae deletion strains, locus YLR330W, strain CHS5, stronger effect = lower value 1.01 | S. cerevisiae deletion strains, locus YLR342W, strain FKS1 (second series), stronger effect = lower value 0.995 | S. cerevisiae deletion strains, locus YLR371W, strain rom2, stronger effect = lower value 1.02 | S. cerevisiae deletion strains, locus YLR418C, strain cdc73, stronger effect = lower value 1.06 | S. cerevisiae deletion strains, locus YML016C, strain PPZ1, stronger effect = lower value 0.999 | S. cerevisiae deletion strains, locus YML032C, strain rad52, stronger effect = lower value 1.01 | S. cerevisiae deletion strains, locus YML124C, strain tub3, stronger effect = lower value 1.01 | S. cerevisiae deletion strains, locus YMR078C, strain ctf18, stronger effect = lower value 1.02 | S. cerevisiae deletion strains, locus YMR223W, strain ubp8, stronger effect = lower value 1.01 | S. cerevisiae deletion strains, locus YMR263W, strain SAP30, stronger effect = lower value 1.03 | S. cerevisiae deletion strains, locus YMR307W, strain GAS1, stronger effect = lower value 1.06 | S. cerevisiae deletion strains, locus YNL067W, strain RPL9B, stronger effect = lower value 1.07 | S. cerevisiae deletion strains, locus YNL128W, strain TEP1, stronger effect = lower value 1.02 | S. cerevisiae deletion strains, locus YNL153C, strain GIM3, stronger effect = lower value 1.03 | S. cerevisiae deletion strains, locus YNL233W, strain BNI4, stronger effect = lower value 1.01 | S. cerevisiae deletion strains, locus YNL250W, strain rad50, stronger effect = lower value 1.04 | S. cerevisiae deletion strains, locus YNL271C, strain bni1, stronger effect = lower value 1.02 | S. cerevisiae deletion strains, locus YNL298W, strain CLA4, stronger effect = lower value 1.02 | S. cerevisiae deletion strains, locus YNL307C, strain MCK1, stronger effect = lower value 1.02 | S. cerevisiae deletion strains, locus YNR052C, strain pop2, stronger effect = lower value 1.02 | S. cerevisiae deletion strains, locus YOL012C, strain htz1 0.797 | S. cerevisiae deletion strains, locus YOL147C, strain pex11, stronger effect = lower value 1.02 | S. cerevisiae deletion strains, locus YOR061W, strain CKA2, stronger effect = lower value 1.01 | S. cerevisiae deletion strains, locus YOR069W, strain VPS5, stronger effect = lower value 1.01 | S. cerevisiae deletion strains, locus YOR136W, strain idh2, stronger effect = lower value 1.02 | S. cerevisiae deletion strains, locus YOR144C, strain elg1, stronger effect = lower value 1.02 | S. cerevisiae deletion strains, locus YOR184W, strain ser1, stronger effect = lower value 1.02 | S. cerevisiae deletion strains, locus YOR316C, strain cot1, stronger effect = lower value 1.02 | S. cerevisiae deletion strains, locus YPL241C, strain CIN2, stronger effect = lower value 1 | S. cerevisiae deletion strains, locus YPR119W, strain clb2, stronger effect = lower value 1.02 | S. cerevisiae deletion strains, locus YPR141C, strain kar3, stronger effect = lower value 1.03 | S. cerevisiae deletion strains, locus YPR163C, strain tif3, stronger effect = lower value 1.01 | S. cerevisiae deletion strains, locus YPR167C, strain met16, stronger effect = lower value 1.01 | S. cerevisiae deletion strains, strain wtn01, stronger effect = lower value 1.01 | S. cerevisiae strains, strain wild type, stronger effect = lower value 1.02
